Results on 20 molecules are retold here after PubChem BioAssay (NCI).

The nature of experiment [1]: NCI Yeast Anticancer Drug Screen. Data for the rad50 strain (AID 155).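 Note: 0% = growth of vehicle-only cultures of the same strain.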 The following applies: S. cerevisiae rad50 strain growth inhibition; at 50.0 µM; active compounds read high. In outline: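 Readout: growth inhibition relative to vehicle-treated cultures. Compound exposure was carried out in a genetically defined yeast strain deficient in DNA damage repair.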
Experiment [2] is described as follows: NCI Yeast Anticancer Drug Screen. Data for the mec2-1 strain (AID 157). The following applies: S. cerevisiae mec2-1 strain, at 50.0 µM, active compounds read high. In outline:
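Using mec2-1 yeast: add compound, measure growth, express inhibition versus vehicle-treated cultures.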

Experiment [3] can be described thus: NCI Yeast Anticancer Drug Screen. Data for the sgs1 mgt1 strain (AID 161).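 Note: 0% = growth of cultures given vehicle only.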 The following applies: S. cerevisiae sgs1 mgt1 strain, at 50.0 µM, active compounds read high. The essentials: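 Growth of a repair-deficient yeast mutant was monitored after compound treatment and expressed as inhibition relative to vehicle-treated cultures.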
A short description of experiment [4]: NCI Yeast Anticancer Drug Screen. Data for the cln2 rad14 strain (AID 165).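 Note: 0% = growth equal to vehicle treated cultures.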 The following applies: S. cerevisiae cln2 rad14 strain, at 50.0 µM, active compounds read high. In outline: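 Yeast strain cln2 rad14, bearing defects in cell cycle control and DNA repair, serves as the test system; values reflect growth inhibition compared with vehicle.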
Experiment [5] is described as follows: NCI Yeast Anticancer Drug Screen. Data for the bub3 strain (AID 167). The following applies: S. cerevisiae bub3 mutant strain, at 50.0 µM, active compounds read high. The essentials: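 Readout: yeast growth inhibition, expressed relative to vehicle-only wells. The test organism is a mutant strain from a panel with lesions in DNA repair or checkpoint genes.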
A short description of experiment [6]: NCI Yeast Anticancer Drug Screen. Data for the mlh1 rad18 strain (AID 175). The following applies: S. cerevisiae mlh1 rad18 strain growth inhibition; at 50.0 µM; active compounds read high. The essentials: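 Steps: expose repair-defective yeast to compound; measure growth; express inhibition against vehicle-treated controls.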

About 79,000 compounds went through this panel and 15% of them were active in at least one assay; those are over-represented in the sample as a whole. Unmarked numbers belong to inactive results. The source made the active and inactive calls. Cut-off read from the data, not from the text of the source: active = growth inhibition above about 70%; inactive = the rest.

For `CCCCCCCCCCC(=O)O`, the growth inhibition was 0.25% in experiment [1]; -2.2% in experiment [2]; 24.9% in experiment [3]; -4.65% in experiment [4]; -15.4% in experiment [5]; 15.2% in experiment [6].
Turning to `CCCCOP(O)(=S)OCCCC.[Y]`, the growth inhibition was -20.9% in experiment [1]; 2.95% in experiment [2]; 4.2% in experiment [3]; 25.4% in experiment [4]; -8.6% in experiment [5]; -2.75% in experiment [6].
Consider `O=C1NC(=S)N/C1=C/c1ccccc1O`, for which the growth inhibition in experiment [1] was 12.3%; in experiment [2], 6.65%; in experiment [3], -27.6%; in experiment [4], -14.8%; in experiment [5], -27.7%; in experiment [6] it was -42.4%.
With `CNC(=O)N1CN(c2ccccc2)C2(CCN(Cc3ccccc3)CC2)C1=O`, the growth inhibition in experiment [1] is -29.4%; in experiment [2], -15.8%; in experiment [3], -15.9%; in experiment [4], -2.8%; in experiment [5], -10.4%; in experiment [6], -4.1%.
`COCC1OC2OC3C(COC)OC(OC4C(COC)OC(OC5C(COC)OC(OC6C(COC)OC(OC7C(COC)OC(OC8C(COC)OC(OC1C(O)C2O)C(O)C8O)C(O)C7O)C(O)C6O)C(O)C5O)C(O)C4O)C(O)C3O` (stereo not given) (tested in a mixture with another compound): the growth inhibition was 13.2% in experiment [1]; -13.6% in experiment [2]; -4.6% in experiment [3]; 20.1% in experiment [4]; -18.8% in experiment [5]; -64.7% in experiment [6].
For the molecule `C=COC(N)=O`, the growth inhibition was 0.8% in experiment [1]; -2.7% in experiment [2]; 5.05% in experiment [3]; -0.9% in experiment [4]; 0.05% in experiment [5]; -8.15% in experiment [6].
In the case of `O=C(CI)NCCNC(=O)CI`, the growth inhibition is 11.1% in experiment [1]; 16.2% in experiment [2]; 21.4% in experiment [3]; 20.6% in experiment [4]; 10.6% in experiment [5]; 39.5% in experiment [6].
Consider `CC(C)OP(=O)(OC(C)C)C(C)(C)O`, for which the growth inhibition in experiment [1] is 2.8%; in experiment [2], 3.8%; in experiment [3], 12.9%; in experiment [4], 21.3%; in experiment [5] it was -1.35%; in experiment [6], -32.1%.
In the case of `N#CCc1ccc(O)cc1`, the growth inhibition in experiment [1] was 1.25%; in experiment [2] it was 6.75%; in experiment [3] it was -20.8%; in experiment [4], -5.1%; in experiment [5] it was -4.7%; in experiment [6], 14%.
As for `O=C1NC2C(=CC(O)C(O)C2O)c2cc3c(cc21)OCO3` (stereo not given), the growth inhibition was 29.9% in experiment [1]; 44.2% in experiment [2]; 35.8% in experiment [3]; 47.1% in experiment [4]; 39.1% in experiment [5]; 37.2% in experiment [6].
For the molecule `COc1ccc2c(c1OC)C[N+]1(C)CCc3cc4c(cc3C1=C2)OCO4` (stereo not given), the growth inhibition is 21.6% in experiment [1]; -0.5% in experiment [2]; -12.8% in experiment [3]; -1.95% in experiment [4]; -2.2% in experiment [5]; -2% in experiment [6].
For `O=c1ccn(C2OC(CO)C(O)C2[Se]c2ccccc2)c(=O)[nH]1` (stereo not given), the growth inhibition in experiment [1] is 4%; in experiment [2] it was -9.45%; in experiment [3], 16.8%; in experiment [4], 6.05%; in experiment [5], 7.2%; in experiment [6], 27.1%.
In the case of `C(#CP(c1ccccc1)c1ccccc1)c1ccccc1`, the growth inhibition is 62.5% in experiment [1]; 34.5% in experiment [2]; 74.8% (active) in experiment [3]; 20.1% in experiment [4]; 76.8% (active) in experiment [5]; 85.5% (active) in experiment [6].
As for `CC(=O)OCC1OC(n2ncc3c(N4CC4)ncnc32)C(OC(C)=O)C1OC(C)=O` (stereo not given), the growth inhibition in experiment [1] was 7.7%; in experiment [2] it was -12.6%; in experiment [3], -21.3%; in experiment [4], 6.65%; in experiment [5] it was 1.45%; in experiment [6], 4.25%.
Regarding `C=C1OC(OC)CC(N=[N+]=[N-])C1O` (stereo not given), the growth inhibition in experiment [1] is -14.1%; in experiment [2] it was -2.9%; in experiment [3], -6.4%; in experiment [4] it was -5.3%; in experiment [5] it was 2.45%; in experiment [6], -15.6%.
Regarding `Cn1cnc([N+](=O)[O-])c1[Se]c1nc(N)nc2nc[nH]c12`, the growth inhibition in experiment [1] was -24.1%; in experiment [2] it was -12%; in experiment [3] it was -26.8%; in experiment [4], 15.2%; in experiment [5], -7.65%; in experiment [6], -17.9%.
On to `CC(=O)OC1CCC2(C)C(CC(=O)C3C2CCC2(C)C(OC(C)=O)CCC32)C1` (stereo not given), for which the growth inhibition is 7.35% in experiment [1]; 7.35% in experiment [2]; 1.5% in experiment [3]; 15.8% in experiment [4]; -4.2% in experiment [5]; 2.15% in experiment [6].
For `CC1CN=C(NCc2ccccc2)S1` (stereo not given), the growth inhibition in experiment [1] is -33.2%; in experiment [2] it was 16.6%; in experiment [3], -33.5%; in experiment [4], 21.9%; in experiment [5] it was -1.05%; in experiment [6] it was -6.6%.
Turning to `CCCCOP(O)(=S)OCCCC.[Tb]`, the growth inhibition in experiment [1] was -19%; in experiment [2], 14.6%; in experiment [3], -14.6%; in experiment [4], 29.1%; in experiment [5] it was -14.8%; in experiment [6], 17.9%.
As for `CC(=O)CC(C)=O.CC(=O)CC(C)=O.[Co]`, the growth inhibition in experiment [1] was -31.9%; in experiment [2], -41%; in experiment [3], -8%; in experiment [4], -133%; in experiment [5], -52.3%; in experiment [6] it was 0.7%.
